Reference: PubChem BioAssay (NCI)
Compounds without any hit were thinned out: in the full panel of roughly 83,000, 20% have a hit.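 A percent growth of 40 corresponds to 60% growth inhibition; 0 means no net growth; -100 means all cells died. Active threshold: below 10.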 Values without a mark were called inactive. The source made the active and inactive calls.

How the values were obtained:
Experiment in all cases: NCI-60 one-dose screen, 48 h (100 = growth as untreated, 0 = no growth, -100 = all killed)
Conditions in all cases: 10 µM
NCI-H23 lung = tested on: NCI-H23 lung
NCI-H226 lung = tested on: NCI-H226 lung
NCI-H322M lung = tested on: NCI-H322M lung
HOP-62 NSCLC = tested on: HOP-62 NSCLC
NCI-H460 lung = tested on: NCI-H460 lung
HOP-92 NSCLC = tested on: HOP-92 NSCLC
NCI-H522 lung = tested on: NCI-H522 lung
A549/ATCC NSCLC = tested on: A549/ATCC NSCLC
786-0 renal = tested on: 786-0 renal
COLO 205 colon = tested on: COLO 205 colon

| Structure (SMILES) | growth (NCI-H23 lung) | growth (NCI-H226 lung) | growth (NCI-H322M lung) | growth (HOP-62 NSCLC) | growth (NCI-H460 lung) | growth (HOP-92 NSCLC) | growth (NCI-H522 lung) | growth (A549/ATCC NSCLC) | growth (786-0 renal) | growth (COLO 205 colon) |
| --- | --- | --- | --- | --- | --- | --- | --- | --- | --- | --- |
| Cc1cnc(C=O)c2cccc([N+](=O)[O-])c12 | 98.7% | 77.7% | 103% | 91.7% | 106% | 61.2% | 96% | 104% | 99.7% | 106% |
| COc1cc(C2=Nc3c/c(=C\c4c(O)[nH]c5ccc(Cl)cc45)ccc3=N2)cc(OC)c1OC | 2.68% (active) | 55.4% | 57.2% | -82% (active) | 8.64% (active) | -61.5% (active) | 24.9% | 56.5% | -6.36% (active) | -41.1% (active) |
| CCCCn1c(=O)[nH]c2c(c1=O)C(c1ccc(Cl)cc1)c1c([nH]c(=O)n(CCCC)c1=O)N2 | 90% | 96.3% | 91.6% | 90.4% | 106% | 90.4% | 83.3% | 87.8% | 93.4% | 105% |
| Nc1ncncc1-c1ccc(F)cc1 | 108% | 108% | 108% | 105% | 110% | 95.9% | 119% | 106% | 104% | 114% |
| C=C[C@]1(C)C=C2C(=O)[C@@]3(O)OC(=O)[C@@]4(CCCC(C)(C)[C@H]34)[C@@]2(O)CC1 | -60.6% (active) | -55.8% (active) | -27.4% (active) | -1.33% (active) | 0.905% (active) | -87.6% (active) | -71.7% (active) | -66.6% (active) | -98.5% (active) | -98.2% (active) |
| CCCCc1ccc(NC(=O)N(CCCl)N=O)cc1 | 109% | 91.2% | 96.8% | 90.8% | 102% | 105% | 97% | 102% | 94.2% | 101% |
| COC(=O)[C@]12CC[C@@H](C)[C@H](C)[C@@H]1C1=CC[C@@H]3[C@@]4(C)CC(=O)[C@H](O)[C@@](C)(CO)[C@@H]4C(=O)C[C@@]3(C)[C@]1(C)CC2 | -14.2% (active) | -5.55% (active) | 18.4% | -21.5% (active) | -48.9% (active) | -22.5% (active) | -65.9% (active) | -63.6% (active) | 0.121% (active) | -64.6% (active) |
| N#Cc1cnc2ccc(NCc3cnc[nH]3)cc2c1Nc1ccc(F)c(Cl)c1 | 78.8% | 88.2% | 1.96% (active) | 94.3% | 62.5% | 51.9% | 10.2% | 70.9% | 65.7% | 96.9% |
| FC(F)(F)c1ccc(-c2nc(-c3nc4cc(Cl)c(Cl)cc4[nH]3)c3ccccn23)cc1 | 75.1% | 55.2% | 61.2% | 64% | 60.4% | 37.9% | 74.8% | 62% | 56.3% | 87.1% |
| C#Cc1ccc(-n2c(/C=C/c3cc(OC)c(OC)c(OC)c3)nc3ncccc3c2=O)cc1 | 73.6% | 56.1% | 68.3% | 66.2% | 72.6% | 6.32% (active) | 7.99% (active) | 44.1% | 75.9% | 31.1% |
| COc1ccc(/C(CS(=O)(=O)c2ccccc2)=N\O)cc1 | 105% | 89.1% | 108% | 109% | 109% | 109% | 97.3% | 92.1% | 104% | 114% |
| C=CCNCCCN1C(=O)c2ccc3c4c(ccc(c24)C1=O)C(=O)N(CCCNCC=C)C3=O | -55.6% (active) | -30.8% (active) | -48.3% (active) | -53% (active) | -56.7% (active) | -21.6% (active) | -77.3% (active) | -73.6% (active) | -31% (active) | -86.8% (active) |
| CCCCCCN=C(N)CCCCCCCCCCC(N)=NCCCCCC | 27.8% | 51.6% | 62.4% | 18.5% | 13.4% | 8.01% (active) | 23.9% | 33.7% | 37% | -9.55% (active) |
| CC(C)(C)CC(C)(C)c1ccc(O)c(Cc2ccc(Cl)cc2Cl)c1 | -85.9% (active) | -83.8% (active) | -89.6% (active) | -88.4% (active) | -68.1% (active) | -90.6% (active) | -84.7% (active) | -88.5% (active) | -92.8% (active) | -71.4% (active) |
| NC(=O)c1ccc(Br)o1 | 95.1% | 104% | 104% | 91.7% | 109% | 114% | 88.3% | 109% | 96.8% | 103% |
| COc1ccc2oc(=O)cc(C(c3ccc[nH]3)c3ccc[nH]3)c2c1 | 26% | 7.92% (active) | 27.7% | 4.73% (active) | 4.57% (active) | 32.6% | -23.1% (active) | -7.88% (active) | 17.2% | -71.5% (active) |
| N#CN1CC[C@H](C(=O)Nc2ncc(-c3ccncc3)s2)C1 | -22% (active) | -9.42% (active) | 11.1% | -7.49% (active) | 3.58% (active) | -0.157% (active) | -37.8% (active) | -32.4% (active) | 5.77% (active) | -55.4% (active) |
| CC(=O)CS(C)(=O)=O | 102% | 101% | 113% | 106% | 114% | 98.5% | 93.7% | 96.7% | 106% | 106% |
| CC(C)c1[nH]nc2c(NCc3ccc(-c4ccccn4)cc3)nc(SCCN(C)C)nc12 | -23.8% (active) | 2.16% (active) | 17% | -11.2% (active) | 8% (active) | -15.9% (active) | -48.3% (active) | 8.6% (active) | 11.3% | -42% (active) |
| C=CCc1cc(Nc2c3ccc(Cl)cc3nc3ccc(OC)cc23)cc(CN(CC)CC)c1O | -0.558% (active) | 26.3% | 49.5% | 9.37% (active) | 4.5% (active) | -20.5% (active) | -5.89% (active) | 13.3% | 12.3% | -83.9% (active) |
| COc1cc([C@@H]2c3cc4c(cc3[C@H](SC(=N)N)[C@H]3COC(=O)[C@H]23)OCO4)cc(OC)c1OC | 13.7% | 0.754% (active) | 13% | 51.4% | 5.84% (active) | 68.5% | -7.12% (active) | 18.3% | 10.3% | -67.2% (active) |
| COc1ccc(C2C=C(c3ccc(Cl)c(Cl)c3)N=C3SC(C)=CN32)cc1OC (stereo not given) | 64% | 79.7% | 71.7% | 82.3% | 70.2% | 47.2% | 57.9% | 58.6% | 78.8% | 72.1% |
| CCN(CCCNC(=O)Cc1cc(=O)oc2cc(N(C)C)ccc12)CCNc1ccnc2cc(Cl)ccc12 | 94.9% | 93.1% | 91% | 85.6% | 92.3% | 59.5% | 56.8% | 93.4% | 86.3% | 68.1% |
| CC(=O)O[C@H]1CC[C@@]2(C)[C@@H](CC[C@@H]3[C@@H]2CC[C@]2(C)C=C(C=O)C[C@@H]32)C1 | 73.6% | 119% | 90.9% | 33.3% | 103% | 76.2% | 93.1% | 95.3% | 102% | 95.4% |
| CC(C)OP(=O)(O)c1ncc(-c2ccc(C(F)(F)F)cc2)c(NC2CCCCCC2)n1 | 62.6% | 74.1% | 91.1% | 70.5% | 41.5% | 22.8% | 48.8% | 49.2% | 81.6% | 61% |
| COc1ccc(C(=O)n2nc(CC(=O)NCc3ccccc3)nc2N)cc1 | 108% | 106% | 95.4% | 108% | 115% | 111% | 104% | 109% | 97% | 117% |
| Cc1ccc(NC(=O)/C=N/O)cc1C | 94.6% | 53.2% | 102% | 92.7% | 103% | 82.3% | 93% | 94% | 101% | 105% |
| CCOc1ccc(-n2cc(-c3ccc(N(C)C)cc3)[n+]3c2CCCCC3)cc1 | 0.183% (active) | 18.6% | 45.3% | 3.02% (active) | 5.52% (active) | -8.52% (active) | -0.392% (active) | 22.4% | 20.7% | -68.6% (active) |
